Not all results are given here.
aSyn UTR act: Activators via SNCA 5'UTR binding, MLPCN. activity score, % (tested at 7.5 µM), hits read low. 7.1% of 300,000 active. alpha-synuclein 5'UTR reporter, activators screen. AID 1814; in the data active = activity score below about -60%
Numbers without * were called inactive.

SMILES | aSyn UTR act
CCOc1ccc2c(c1)OC(c1ccc(C)cc1)(C(F)(F)F)NC2=O (stereo unspecified) | 96
Fc1ccc(/C=N/Nc2cc(N3CCOCC3)ncn2)cc1 | -88*
Cc1ccc(N2CCN(C(=O)c3cc(C(=O)c4ccccc4C)c[nH]3)CC2)c(C)c1 | 58
O=C1C(C=NCc2ccccn2)=C(O)c2ccccc21 | -106*
CCOC(=O)c1ccc(N=Nc2c(C)c(C#N)c(O)[nH]c2=O)cc1 | -74*
O=C(N/N=C/c1ccc[nH]1)c1ccc(Cl)cc1 | -121*
COC(=O)c1cc2c(=O)c3ccccc3oc2nc1C | -172*
COc1ccc(O)c(/C=N/Nc2nc3ccccc3[nH]2)c1 | -81*
CCn1c(C)nc2cc(C(=O)NNC(=S)Nc3ccccc3)ccc21 | -164*
Cc1nn(-c2ccccc2)c(Cl)c1/C=N/NC(=O)c1ccc(NS(=O)(=O)c2cccs2)cc1 | -109*
c1ccc2sc(NC3=NCN(CC4CCCO4)CN3)nc2c1 (stereo unspecified) | -86*
Cc1cccc(/C(N)=N/OC(=O)N2c3ccccc3Sc3ccccc32)c1 | -70*
COc1cccc(NC(=O)NCCC2=CCCCC2)c1 | -183*
CCc1cccc(NC(=O)COc2ccccc2)c1 | -92*
O=C(CCS(=O)(=O)c1ccccc1)N(CCCN1CCOCC1)c1nc2ccc(F)cc2s1 | -132*
CCOc1ccc(/C=N/Nc2cc(C)nc(N3CCOCC3)n2)cc1 | -105*
COc1cccc(NC2SC(=O)N(c3ccccc3)C2=O)c1 (stereo unspecified) | -97*
O=C(CCS(=O)(=O)c1ccccc1)Nc1nc2cc3c(cc2s1)OCO3 | -65*
Cn1ccs/c1=N\C(=O)Nc1ccccc1 | -128*
Oc1ccc(Br)cc1-c1ccnn1-c1ccccc1 | -114*
CCCc1cc(=O)n2[nH]c(-c3ccc(C)cc3)cc2n1 | -129*
Cn1c(N)c(C(=O)Nc2ccc3ccccc3c2)sc1=S | -186*
O=C(CCc1nc2ccccc2s1)OCC(=O)c1ccccc1 | -100*
Oc1c(-c2cc(-c3ccco3)[nH]n2)ccc2ccccc12 | -170*
COc1cccc(-c2nnc(SCc3ccc(C#N)cc3)n2Cc2ccco2)c1 | 43
SMILES | aSyn UTR act
CCOC(=O)c1oc2cccc(O)c2c1C | -81*
CCOC(=O)N1CCN(C(=O)CSCC(=O)Nc2nc(-c3ccc(C)cc3)cs2)CC1 | -85*
Nc1c(C(=O)NCc2ccco2)nnn1-c1ccccc1 | -125*
COC(=O)CCC(=O)Oc1ccc(OC(=O)CCC(=O)OC)cc1 | -62*
CC(=O)OCC(=O)Nc1ccc(N=Nc2ccccc2)cc1 | -143*
O=C(Nc1ccc(F)cc1)Oc1ccc[nH]c1=O | -82*
Nc1cc(Cl)ccc1C(=O)OCC(=O)N1CCCC1 | -69*
CC(C)c1ccc(NC(=O)c2cccc(Br)c2)cc1 | -174*
CC(=O)c1c(CSc2ccccc2)oc2ccc(O)c(CN(C)C)c12 | -63*
COc1ccc(-c2nnc(-c3ccccc3)o2)cc1OC | -168*
CCCCc1ccc(NC(=O)OC)cc1 | -79*
CC1CCCC(C)N1/N=C/C=C/c1ccccc1[N+](=O)[O-] (stereo unspecified) | -133*
COc1ccc(NC(=O)Nc2cccc(OC)c2)cc1 | -134*
O=C(NNC(=O)C1CC2CCC1C2)c1sc2ccccc2c1Cl (stereo unspecified) | -112*
Cc1ccc(C(=O)/C=C/c2ccc3ncccc3c2)cc1 | -68*
O=C(Nc1ccc(CN2CCOCC2)cc1)c1ccc(F)cc1 | -117*
CCCn1nnc(NC(=O)c2cccc(OCC)c2)n1 | -141*
Cc1ccc(NC(=O)c2ncc(Cl)c(Cl)c2Cl)cc1C | -164*
CCOC(=O)c1cnc2cc3c(cn2c1=O)CCCC3 | -132*
O=C(COc1ccc(Br)cc1Cl)NC1CCCCC1 | -162*
CC(C)OC(=O)Cc1nc2sc(-c3ccccc3)cc2c(=O)[nH]1 | -87*
COc1cc(/C=N/N2CCN(C3c4ccccc4-c4ccccc43)CC2)ccc1O | -63*
COCCNc1oc(-c2ccc(Cl)cc2)nc1C#N | -162*
O=C(Nc1ccccn1)c1ccc(S(=O)(=O)N2CCCCCC2)cc1 | -87*
Cc1ccc2c(c1)C(=O)CC(c1ccc3c(c1)OCCO3)O2 (stereo unspecified) | -96*
SMILES | aSyn UTR act
Cc1nn(C)cc1C(=O)NNC(=S)Nc1ccccc1 | -110*
Cc1cccc(OCc2n(CC(=O)OC3CC(C)CCC3C(C)C)c3ccccc3[n+]2C)c1 (stereo unspecified) | 60
CC(=O)Nc1nc2ccc(-c3nc4ccccc4o3)cc2s1 | -108*
O=C(CSc1nnc(-c2ccccc2Cl)o1)N1CCCC1 | -68*
Cc1cc2oc(=O)cc(CN3CCC(C)CC3)c2c(C)c1Cl | -88*
COc1cc(C(=O)OCC#N)ccc1OCc1c(C)noc1C | -66*
CN1CCN(c2ccc(NC(=O)COc3ccccc3Cl)cc2)CC1 | -65*
CC1CC(C)CN(Cc2nc(N)nc(Nc3ccc4ccccc4c3)n2)C1 (stereo unspecified) | -115*
COc1ccc(Sc2nnc(Cc3ccccc3)c3ccccc23)cc1 | -73*
CC(C)c1ccc(-c2nnn(CCC(=O)O)n2)cc1 | 118
Cc1ccc(C(=O)Nc2cccc(O)c2)cc1S(=O)(=O)N1CCCCCC1 | -139*
Cc1ccc2oc(C(=O)Nc3nnc(C)s3)c(C)c2c1 | -68*
c1ccc(Nc2nc(-c3ccccc3)ns2)cc1 | -144*
COc1cccc(NC(=O)CSc2ccccn2)c1 | -144*
CCOc1ccc2oc(C(=O)Nc3ccc(N4CCOCC4)cc3)c(C)c2c1 | -69*
Cc1cnc(NC(=O)c2ccc(OCC3CCCO3)cc2)s1 (stereo unspecified) | 79
CCCNC(=O)c1oc2ccc3c(c2c1C)C(=O)CC(C)(C)O3 | -89*
O=C(Nc1nnc(SCc2ccccc2)s1)c1cccs1 | -67*
O=[N+]([O-])c1ccc(-c2nc(=S)c3c(o2)CCCC3)cc1 | -106*
Cc1cc(NC(=O)c2ccco2)ncc1NC(=O)Cc1ccccc1 | -119*
COc1cc(C(=O)OCC(=O)Nc2cc(C)on2)ccc1OCc1ccccc1Cl | -111*
COC(=O)c1ccc(N=NNc2ccccc2)cc1 | -226*
Clc1ccc(-n2ncc3c(N4CCCCCC4)ncnc32)cc1 | 78
COC(=O)c1ccc(CC(=O)c2nc3ccccc3s2)cc1 | -63*
COC(=O)C1=C(C)NC(C)=C(C(=O)OC)C1c1ccc(-c2cccc(Cl)c2Cl)o1 | -72*
SMILES | aSyn UTR act
COc1cc(/C=N/Nc2ccccc2[N+](=O)[O-])ccc1OC(=O)c1ccccc1F | -100*
COc1ccc(-c2csc(NC(=S)NC(=O)/C=C/c3ccco3)n2)cc1Br | 91
N#C/C(=C(/O)c1cccs1)c1nc2ccccc2[nH]1 | -102*
CCCOc1ccc(-c2nnc(-c3ccco3)o2)cc1 | 65
O=C(CC1CCCC1)Nc1ccc2c(c1)CCC2 | -112*
Fc1ccc(OCc2nc3ccccc3s2)cc1 | -178*
CSc1cccc(NC(=S)N2CCC(c3ccccc3)C2)c1 (stereo unspecified) | -76*
COc1ccc(Cl)cc1C(=O)Nc1nc2ccc(S(C)(=O)=O)cc2s1 | -73*
O=C(N/N=C/c1ccc(OC(=O)c2ccccc2Cl)cc1)c1ccccn1 | -112*
CCOc1ccc(Nc2nc3ccccc3n3nnnc23)cc1 | -82*
O=C(NCC(c1cccs1)N1CCOCC1)c1ccc(Cl)cc1 (stereo unspecified) | -100*
Cc1ccc(-c2cc(C(=O)NC3=NCCS3)c3ccccc3n2)cc1C | -168*
CCOc1ccc(C(=O)Nc2nnc(SCC(=O)NCC3CCCO3)s2)cc1 (stereo unspecified) | 76
COc1ccc(-n2c(=S)[nH]c3cc(C(=O)Nc4ccc(F)cc4)ccc3c2=O)c(OC)c1 | -142*
COc1ccc(Cc2nc(-c3ccccn3)no2)cc1 | -120*
COc1ccccc1N1CCN(C(=O)CSc2ccccc2)CC1 | -82*
Cc1ccc(NC(=S)NCCC2=CCCCC2)cc1 | -137*
CC(C)(C)c1ccc(OCc2nc(-c3ccccn3)no2)c(Br)c1 | -190*
Nc1nonc1-n1nnc(C(=O)N/N=C/c2cc(Br)ccc2O)c1CNc1ccccc1 | 70
COc1ccc2cc(C#N)c(SCC(=O)Nc3nonc3C)nc2c1 | -79*
CN=C(Nc1ccc(Cl)cc1)c1ccc(C(F)(F)F)cc1 | -92*

Bioassay records deposited in PubChem by Broad Institute.
